Screening results as filed in PubChem.
CBFb-RUNX1 inh = blocks binding between human CBF-beta and RUNX1. Q01196+Q13951. AlphaScreen CBFb-His/RUNX1-biotin binding, biochemical. Potency, µM (titrated, usually from 59.8 µM), inactives show top-dose activity, negative = inhibition, most hits filed as inhibitors. 230,000 tested, under 10 active. AID 1477; also: % of control where 0% means no effect
Target sequence (Q01196 whole entry, looked up): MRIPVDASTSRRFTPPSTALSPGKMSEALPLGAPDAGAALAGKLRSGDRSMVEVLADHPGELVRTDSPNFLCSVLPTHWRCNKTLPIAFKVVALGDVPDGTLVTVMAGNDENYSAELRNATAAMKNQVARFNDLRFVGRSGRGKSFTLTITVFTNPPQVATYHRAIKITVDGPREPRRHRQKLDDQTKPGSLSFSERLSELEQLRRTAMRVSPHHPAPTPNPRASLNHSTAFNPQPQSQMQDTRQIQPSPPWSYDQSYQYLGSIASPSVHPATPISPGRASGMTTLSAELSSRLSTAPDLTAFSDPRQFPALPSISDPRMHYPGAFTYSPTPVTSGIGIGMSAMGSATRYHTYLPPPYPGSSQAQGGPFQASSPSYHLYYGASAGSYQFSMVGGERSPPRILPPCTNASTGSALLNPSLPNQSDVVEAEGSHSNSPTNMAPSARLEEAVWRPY
Target sequence (Q13951 whole entry, looked up): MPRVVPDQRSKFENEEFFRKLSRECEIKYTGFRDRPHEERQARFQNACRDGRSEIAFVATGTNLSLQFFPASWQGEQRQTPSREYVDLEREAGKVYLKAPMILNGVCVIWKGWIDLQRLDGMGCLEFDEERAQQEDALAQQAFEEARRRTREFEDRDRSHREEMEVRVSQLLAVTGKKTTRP
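Proteins preincubated together for 20 min at RT before compound addition; 15 min later, nickel and streptavidin beads were added and left 90 min prior to AlphaScreen measurement.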
Gal4-VP16 FLuc = Gal4-VP16 reporter inhibition counter-screen | AID 2546 | Potency, µM (highest dose often 53.6 µM), for inactives: top-dose activity, negative = inhibition, hits mostly inhibitors | 310,000 compounds, 3.5% hits | Drosophila S2 Gal4-VP16 UAS-luciferase, luminescence, 20 h;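 also: Gal4-VP16 expression switched on by copper sulfate through the metallothionein promoter; potency is read from the fitted curve at half-maximal effect; % is scaled to controls: 0 for no effect and ±100 for the full control effect; nearly all actives have a fitted effect of over 50% in size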
Six1-Eya2 blk = blocks human Six1 binding to Eya2; activity change, % (test concentration not listed); 360,000 compounds, 0.56% hits; Q15475+O00167; AID 651725; AlphaScreen GST-Six1/His-Eya2 binding, biochemical; hits give low values; in the data active = activity change below about -65%; inconclusive = mostly about -30% to -63%; also: % is scaled to controls: 0 for no effect and ±100 for the full control effect
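GST-Six1 + His-Eya2 (5X stock: 250/500 nM); Tris pH 8.0, 300 mM NaCl, 0.05% BSA, 0.02% Tween 20; GSH donor/Ni acceptor beads; 1 h 37 °C dark; AlphaScreen readout.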
RORgamma inh = ROR gamma (mouse) transcription inhibition. P51450. Drosophila S2 Gal4-RORgamma UAS-luciferase reporter, 20 h. Potency, µM (titrated, usually from 53.6 µM), for inactives: top-dose activity change, negative = inhibition, most hits filed as inhibitors. 310,000 compounds, 5.4% hits. AID 2551; also: potency is read from the fitted curve at half-maximal effect; % is scaled to controls: 0 for no effect and ±100 for the full control effect; nearly all actives have a fitted effect of over 60% in size
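A Gal4/UAS one-hybrid system in insect cells: metallothionein-promoter Gal4–ROR gamma fusion plus Photinus luciferase reporter. Copper sulfate 700 uM final, 20 hr ambient incubation, luminescent detection after 10 min with reagent.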
CtBP-E1A inh = inhibitors of CtBP/E1A interaction; AlphaScreen GST-E1A/His-CtBP binding, 1536-well; hits give low values; activity change, % (test concentration not listed); 340,000 compounds, 0.49% hits; AID 651724; in the data active = activity change below about -65%; inconclusive = mostly about -30% to -63%; also: % is scaled to controls: 0 for no effect and ±100 for the full control effect
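Protein mix (5X: 125 nM each GST-E1A, His-CtBP) was incubated with pinned compound 2 h at 37 deg C in dark, in 50 mM Tris pH 8.0 buffer with 300 mM NaCl. Glutathione donor and nickel acceptor beads followed; AlphaScreen signal read after 1 h.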
MBNL1-CUG inh = blocks human MBNL1 binding to CUG repeat RNA; 280,000 compounds, 0.036% hits; Potency, µM (top dose mostly 57.5 µM), for the others: at the highest dose activity change, negative = inhibition, actives largely listed as inhibitors; TR-FRET MBNL1-His/biotin-(CUG)12 binding, 665/545 ratio; Q9NR56; active = well fitted inhibition curve with a large enough effect in the signal ratio, with a control signal flat, not every such curve was filed as active; inconclusive = small, poorly fitted or top-dose-only effect, or effect the other way, or a change in a side signal; inactive = no such curve, though single readings can be large or run the other way; the % refers to the signal ratio; also: potency is read from the fitted curve at half-maximal effect; % is scaled to controls: 0 for no effect and ±100 for the full control effect
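Inhibition of protein-RNA binding appears as loss of TR-FRET between terbium anti-His antibody on MBNL1-His and streptavidin-XL665 on biotin-(CUG)12. Activity is normalized to buffer-only and uninhibited-complex controls.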
* marks the source's active call; other numbers are inactive results; ? = inconclusive; . = no result shown; [ ] = remark or other dose. Hits are enriched below; roughly 5.5% of the tested compounds scored in any of these assays. Unless noted, calls follow the shape of the dose curve; as a rule, active = well fitted curve in the direction sought with a large enough effect; inconclusive = small, poorly fitted or top-dose-only effect, or another doubt; inactive = no such curve, though single readings can be large; an effect the other way counts as inactive or inconclusive.

SMILES	CBFb-RUNX1 inh	Gal4-VP16 FLuc	Six1-Eya2 blk	RORgamma inh	CtBP-E1A inh	MBNL1-CUG inh
Cc1ccc(Nc2c(-c3ccccn3)nc3ccc(C)cn23)cc1	.	?	-93.0*	12.6µM*	.	49.6%
COCCN(C(=O)COC(=O)c1nc(Cl)ccc1Cl)c1c(N)n(Cc2ccccc2)c(=O)[nH]c1=O	.	.	0.1	.	19.3	.
O=C(N/N=C/c1ccc(N2CCOCC2)o1)c1ccccc1[N+](=O)[O-]	0.3%	?	0.1	12.6µM*	-2.1	?
Cc1ccccc1NC1=NC(=S)N(c2ccccc2)C12CCCCC2	7.8%	?	-1.5	3.55µM*	-5.8	15.1%[11.5 µM]
Cc1ccc(C)c(S(=O)(=O)Nc2ccc(C(=O)N3CCOCC3)cc2)c1	.	.	-9.2	.	-8.9	.
CC(=O)Nc1ccc(S(=O)(=O)Nc2ccc(Cc3ccncc3)cc2)cc1	.	10µM*	8.1	?	-4.5	-3.9%
Cc1snc(SCC(=O)c2ccc(F)cc2)c1C#N	-5.0%	-5.6%	19.9	-4.7%	.	7.3%
Cc1ccc(N2C(=O)C3CCCN3C2=S)cc1C (centres undefined)	.	2.8%	0.7	3.6%	8.2	-7.8%
CC(C)(C=O)C1=CC(=O)c2ccccc2C1=O	3.7%	5.01µM*	?	14.1µM*	11.4	?
COc1cccc(CC(NC(C)=O)C(=O)NC2CCN(C(=O)Nc3ccc(C)cc3)CC2)c1 (centres undefined)	.	11.5%	1.4	-0.8%	0.8	-1.5%
COc1ccccc1N1CCN(C(=S)NC(=O)c2ccc([N+](=O)[O-])cc2)CC1	.	.	-12.0	.	0.7	.
C=CCN(CC=C)C(=S)NC(=O)/C=C/c1ccccc1	-0.1%	-27.2%	-1.7	14.1µM*	0.4	-5.6%
O=C1C(=Cc2cn(-c3ccccc3)nc2-c2ccc(OCc3ccccc3F)cc2)SC(=S)N1CCS(=O)(=O)O	.	.	-70.0*	.	-14.7	.
CN1CCN(c2ccc(NC(=S)NC(=O)/C=C/c3ccco3)cc2)CC1	.	11.2µM*	-7.1	11.2µM*	-1.9	?
Cn1c(N=Nc2ccccc2)nc2ccccc21	0.4%	1.26µM*	0.0	0.708µM*	-26.0	?
Cc1cc(C)n2nc(C(=O)N/N=C/c3c4ccccc4cc4ccccc34)nc2n1	3.5%	17.8µM*	-16.9	35.5µM*	-18.4	-7.7%
CC(NC(=O)CN1C(=O)NC(c2ccccc2)(c2ccccc2)C1=O)c1cccs1 (centres undefined)	.	.	3.1	.	-5.4	.
C[C@@H]1CN([C@H](C)CO)C(=O)CCCn2cc(nn2)CO[C@H]1CN(C)C(=O)Nc1ccc(-c2cccs2)cc1	.	.	20.8	.	3.6	.
CCN(CC)c1ccc(/C=N/NC(=S)NC)c(O)c1	?	1.78µM*	-89.6*	0.794µM*	?	17.2%
CNC1CCC(c2ccc(Cl)c(Cl)c2)c2ccccc21 (centres undefined)	11.9%	.	.	.	.	.
Cc1noc(NS(=O)(=O)c2ccc(N/C=C\C(=O)c3ccc4c(c3)OCO4)cc2)c1C	-5.2%	-6.7%	-67.9*	?	-75.4*	?
Cc1cccc(C)c1N1CCN(CCn2c(=S)[nH]c3ccccc3c2=O)CC1	.	?	-1.9	10µM*	-1.6	25.2%
COc1cccc(-c2nnc(SCC(=O)OC(C)C)n2Cc2ccco2)c1	1.7%	0.0%	5.1	-23.0%	0.0	-10.1%
CCCCn1nnc(NC(=S)NC(=O)c2ccc(-c3cccc(Cl)c3Cl)o2)n1	-10.1%	1.12µM*	?	1.26µM*	?	0.8%
NC(=S)c1ncc(C(F)(F)F)cc1Cl	3.5%	0.5%	-16.5	-35.6%	6.1	.
SMILES	CBFb-RUNX1 inh	Gal4-VP16 FLuc	Six1-Eya2 blk	RORgamma inh	CtBP-E1A inh	MBNL1-CUG inh
CCc1ccc(NC(=O)/C(C#N)=C/c2cn(CC(=O)O)c3ccccc23)cc1	1.3%	5.6%	-3.3	-8.5%	.	?
CC(/C=N/n1c(-c2ccco2)n[nH]c1=S)=C\c1ccccc1	0.4%	-69.8%	-14.6	?	-9.1	24.5%
COc1cccc(CCc2ccccc2OCC[C@@H]2C[C@@H](O)CN2C)c1	-1.3%	3.0%	.	7.08µM*	.	.
Cn1cccc1/C=N/n1c(-c2ccc(C(C)(C)C)cc2)n[nH]c1=S	-16.8%	?	-28.8	2.24µM*	-15.1	0.2%
COc1cccc2c1OC[C@@H](CO)[C@H]2N(C)C(=O)Nc1ccccc1	-0.6%	-4.2%	3.6	1.7%	4.5	-5.2%
CSc1nnc(NC(=O)c2nc(S(=O)(=O)Cc3cccc(C)c3)ncc2Cl)s1	.	17.8µM*	-27.2	?	-3.4	8.7%
CC1=NN(C2=NS(=O)(=O)c3ccccc32)C(C)(O)C1 (centres undefined)	.	3.55µM*	1.0	1.26µM*	-3.1	3.8%
CCSC[C@H](NC(=O)[C@H](C)NC(=O)[C@@H](N)Cc1ccc(O)cc1)C(=O)N[C@@H](CC(=O)O)C(=O)N[C@H](C(=O)N[C@@H](C)C(=O)N[C@H](C(=O)N[C@@H](CSCC)C(=O)N[C@H](C(=O)N[C@H](C(=O)N[C@@H](Cc1cnc[nH]1)C(=O)N[C@@H](CCCNC(=N)N)C(=O)N[C@@H](CC(C)C)C(=O)N[C@@H](C)C(=O)NCC(=O)N[C@@H](CC(C)C)C(=O)N[C@@H](CC(C)C)C(=O)N[C@@H](CO)C(=O)N[C@@H](CCCNC(=N)N)C(=O)N[C@@H](CO)C(=O)NCC(=O)NCC(=O)N[C@H](C(=O)N[C@H](C(=O)N[C@@H](CCCCN)C(=O)N[C@@H](CC(N)=O)C(=O)N[C@@H](CC(N)=O)C(=O)N[C@@H](Cc1ccccc1)C(=O)N[C@H](C(=O)N1CCC[C@H]1C(=O)N[C@H](C(=O)N[C@@H](CC(N)=O)C(=O)N[C@H](C(=O)NCC(=O)N[C@@H](CO)C(=O)N[C@@H](CCCCN)C(=O)N[C@@H](C)C(=O)N[C@@H](Cc1ccccc1)C(N)=O)C(C)C)[C@@H](C)O)C(C)C)C(C)C)C(C)C)[C@@H](C)O)C(C)C)[C@@H](C)O)[C@@H](C)O	6.6%	1.7%	.	-2.7%	.	.
CC1CCCN(C(=S)Nc2ccc(Nc3ccccc3)cc2)C1 (centres undefined)	-24.3%	?	-21.1	11.2µM*	2.7	3.7%
CCCCCCCCCC(=O)NC(CN1CCOCC1)[C@H](O)c1ccccc1 (some centres undefined)	16.2%	.	.	.	.	.
COc1ccc(OC)c(NC(=O)COC(=O)CCS(=O)(=O)c2ccc(Cl)cc2)c1	.	.	1.8	.	-11.7	.
COc1cccc(-c2c(C(=O)N/N=C/c3sccc3C)nnn2-c2nonc2N)c1	.	22.4µM*	-5.0	8.91µM*	-2.0	?
O=C(CNC(=O)c1ccco1)N/N=C/c1ccc(O)cc1O	.	6.1%	-85.8*	?	.	11.9%
O=S(=O)(CCN1CCOCC1)c1ccc(Oc2ccc(S(=O)(=O)CCN3CCOCC3)cc2)cc1	.	7.94µM*	-16.5	?	5.5	-0.6%
O=c1[nH]c(N/N=C/c2ccccc2)nc2ccccc12	8.0%	?	-1.9	-27.0%	5.0	-2.9%
S=c1[nH]nc(Cc2sc(-c3ccccc3)nc2-c2ccccc2)o1	-12.7%	?	-17.3	11.2µM*	-2.7	23.8%
CN(Cc1nc(-c2cccnc2)no1)S(=O)(=O)c1ccc2ccccc2c1	5.3%	0.1%	-0.9	23.7%	-2.5	-7.4%
COc1ccc(S(=O)(=O)N2CCCCCC2)cc1C(=O)N(C)Cc1ccco1	.	.	20.6	.	4.4	.
CCn1c(CCNC(=O)c2ccc(Cl)cc2Cl)n[nH]c1=S	2.4%	-3.7%	1.5	?	6.1	-9.2%
CN1CC(c2ccccc2)Oc2ccccc2C1=S (centres undefined)	.	.	0.0	.	0.0	.
CCc1nc2ccc(C(=O)NCCc3c[nH]c4ccccc34)cn2c1N(C)Cc1nccn1C	.	.	-8.4	.	6.4	.
COc1cccc(Nc2nc(CN3CCOCC3)nc3sc4c(c23)CCCC4)c1	-9.3%	?	-19.7	10µM*	-0.3	-9.3%
Nc1ccccc1C(=O)N1CCc2ccccc21	.	-1.6%	5.8	-31.2%	4.2	2.4%
O=C(/C=C/c1cccc([N+](=O)[O-])c1)OC1CCCCC1=O (centres undefined)	0.3%	29.8%	3.3	22.1%	-8.4	19.8%
